Test systems include HCT-15 colon; HT29 colon; SNB-75 CNS; SNB-19 CNS; U251 CNS; SK-MEL-5 melanoma; UACC-62 melanoma; LOX IMVI melanoma; SK-MEL-28 melanoma; PC-3 prostate.
What all share (assay): NCI-60 one-dose screen, 48 h (100 = growth as untreated, 0 = no growth, -100 = all killed)
Holding throughout (details): 10 µM unless noted

About 83,000 compounds went through this panel and 20% of them were active in at least one assay; those are over-represented in the sample as a whole.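 Interpretation: 100, growth as untreated; towards 0, rising growth inhibition; 0, no net growth; 0 to -100, cell death. Compounds scoring below 10 were considered active.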 A number with no mark means an inactive call. The source made the active and inactive calls.

On to `CCCC(=O)N1CCCCC1CC` (stereo not given), for which the growth was 99.4% in the assay on HCT-15 colon; 106% with HT29 colon; 92% with SNB-75 CNS; 112% in the assay on SNB-19 CNS; 91.8% with U251 CNS; 117% in the assay on SK-MEL-5 melanoma. Also, the growth was 111% with UACC-62 melanoma, 105% in the assay on LOX IMVI melanoma and 112% in the assay with SK-MEL-28 melanoma.
On to `O=C(/C=C\c1ccc2c(c1)OCO2)/C=C/c1ccc2c(c1)OCO2`, for which the growth in the assay with HCT-15 colon was 11%; with HT29 colon, 32.1%; with SNB-75 CNS, 75.7%; in the assay with SNB-19 CNS, 68.9%; in the assay on U251 CNS, 19.4%; with SK-MEL-5 melanoma it was 84%. For the same molecule, the growth with UACC-62 melanoma is 75.1%; with SK-MEL-28 melanoma it was 105%.
With `O=C1C(=O)N(CCCCn2cc(-c3ccccc3)nn2)c2ccccc21`, the growth with HCT-15 colon was 105%; with HT29 colon, 112%; with SNB-75 CNS it was 95%; in the assay on SNB-19 CNS, 99.7%; with U251 CNS, 107%; in the assay on SK-MEL-5 melanoma, 100%. Besides, the growth with UACC-62 melanoma is 95.7%; in the assay with SK-MEL-28 melanoma, 113%.
Consider `Cc1ccc(-c2nn(Cc3cn(-c4cc(C)nc5ccccc45)nn3)c3ncnc(N)c23)cc1`, for which the growth was 57% in the assay on HCT-15 colon; 49.8% in the assay with HT29 colon; 15.5% in the assay with SNB-75 CNS; 53.2% with SNB-19 CNS; 71.8% with U251 CNS; 40.7% with SK-MEL-5 melanoma. Moreover, the figures for the growth with LOX IMVI melanoma and with SK-MEL-28 melanoma were 52.4% and 68.7%, respectively.
As for `Cn1cc(-c2csc(-c3cn(CCN)c4ccccc34)n2)c2cccnc21`, the growth with HCT-15 colon is 46.6%; in the assay with HT29 colon it was 30.3%; in the assay on SNB-75 CNS it was 46.8%; in the assay with SNB-19 CNS it was 65.3%; in the assay on U251 CNS it was -75% (active); in the assay with SK-MEL-5 melanoma, 23.7%. For the same molecule, the growth in the assay with LOX IMVI melanoma is 45.3%; in the assay with SK-MEL-28 melanoma, 73%.
In the case of `CC1(C)C(=O)/C(=C\c2ccccn2)C[C@]2(C)[C@H]3CC[C@@H]4[C@@H](C(=O)/C=C/c5ccccn5)CC[C@@]4(C)[C@]3(C)CC[C@@H]12`, the growth is -31% (active) in the assay with HCT-15 colon; -13.6% (active) with HT29 colon; -3.97% (active) in the assay with SNB-75 CNS; 4.66% (active) with SNB-19 CNS; -80.5% (active) in the assay with U251 CNS; -82.5% (active) with SK-MEL-5 melanoma. The growth in the assay with UACC-62 melanoma is -54.2% (active); in the assay with SK-MEL-28 melanoma, -32.1% (active).
`Cn1cc(-c2nc(-c3c[nH]c4ncccc34)cs2)c2cc(Br)ccc21`: the growth was 64.2% in the assay on HCT-15 colon; 70.5% in the assay with HT29 colon; 80.5% in the assay with SNB-75 CNS; 108% in the assay with SNB-19 CNS; 72.9% with U251 CNS; 76.7% in the assay with PC-3 prostate. In the assay on SK-MEL-28 melanoma, the growth was 102%.
Regarding `COc1cnc2c(c1)C(=O)c1c-2n(CCCNCCN2CCOCC2)c(=O)c2cc([N+](=O)[O-])ccc12`, the growth in the assay with HCT-15 colon was 0.784% (active); with HT29 colon it was 1.17% (active); with SNB-75 CNS it was -4.98% (active); in the assay with SNB-19 CNS it was 15.2%; in the assay with U251 CNS, -56.5% (active); in the assay with PC-3 prostate it was 15.7%. Besides, the growth was -66.2% (active) in the assay on LOX IMVI melanoma and 47.5% in the assay on SK-MEL-28 melanoma.
Take `CCCCC[C@H]1C/C=C2/C(=O)C(Cl)=C[C@@H]2C/C=C\CCCC(=O)O1`: the growth in the assay on HCT-15 colon was -61.9% (active); in the assay with HT29 colon it was -22.6% (active); with SNB-75 CNS, 5.2% (active); in the assay on SNB-19 CNS it was -73.4% (active); with U251 CNS, -91.7% (active); with PC-3 prostate it was -46.6% (active). For the same molecule, the growth is -85.2% (active) with LOX IMVI melanoma and -64.7% (active) with SK-MEL-28 melanoma.
As to `CN(C)c1ccc(-c2ccc(-c3ccc(C(=N)N)c(F)c3)s2)cc1`, the growth in the assay on HCT-15 colon was -80.8% (active); in the assay with HT29 colon, -61.2% (active); in the assay with SNB-75 CNS, 98.9%; with SNB-19 CNS, -71% (active); in the assay with U251 CNS it was -96.2% (active); in the assay on SK-MEL-5 melanoma it was -64.9% (active). Moreover, the growth with UACC-62 melanoma is -93.3% (active); with SK-MEL-28 melanoma it was 74.5%.
For the molecule `COc1ccc(-c2nc3c(c(C)nn3-c3ccc(F)cc3)c(=O)[nH]2)cc1`, the growth in the assay on HCT-15 colon was 83%; in the assay on HT29 colon it was 58.6%; in the assay with SNB-75 CNS it was 11.1%; in the assay with SNB-19 CNS it was 75%; in the assay on U251 CNS it was 44%; in the assay on SK-MEL-5 melanoma, 79.1%. Besides, the figures for the growth in the assay with LOX IMVI melanoma and in the assay with SK-MEL-28 melanoma were 75.2% and 96.8%, respectively.
Regarding `COc1ccccc1CNc1nc(N)nc2[nH]c3ccc(O)cc3c12`, the growth in the assay on HCT-15 colon is 41%; in the assay with HT29 colon, 18.9%; in the assay with SNB-75 CNS, 35.8%; in the assay on SNB-19 CNS, 59%; with U251 CNS, 37.4%; with SK-MEL-5 melanoma, 38.3%. For the same molecule, in the assay on LOX IMVI melanoma, the growth was 43.2%.
Turning to `c1ccc2c(-c3nc(-c4c[nH]c5ncccc45)cs3)c[nH]c2c1`, the growth was 84.9% with HCT-15 colon; 79.2% in the assay on HT29 colon; 88.4% with SNB-75 CNS; 97.8% with SNB-19 CNS; 104% in the assay with U251 CNS; 106% with SK-MEL-5 melanoma. The growth was 96.9% in the assay with UACC-62 melanoma and 112% in the assay on SK-MEL-28 melanoma.
As for `Cc1cc(Cl)nc(N(CCNc2ccnc3cc(Cl)ccc23)Cc2ccco2)n1`, the growth in the assay with HCT-15 colon is 35.7%; in the assay with HT29 colon, 30.3%; in the assay on SNB-75 CNS, 81.5%; with SNB-19 CNS, 37.9%; with U251 CNS, 17.9%; in the assay on SK-MEL-5 melanoma it was 42.9%. Besides, the figures for the growth in the assay on LOX IMVI melanoma and in the assay on SK-MEL-28 melanoma were 22.5% and 3.02% (active), respectively.
Take `Cc1ccc(-c2ccc(Nc3ccccc3)nn2)cc1S(N)(=O)=O`: the growth was 65.9% in the assay with HCT-15 colon; 70.9% with HT29 colon; 87.1% with SNB-75 CNS; 106% in the assay on SNB-19 CNS; 93.7% in the assay with U251 CNS; 89.3% in the assay on SK-MEL-5 melanoma. Moreover, the growth with UACC-62 melanoma is 89%; in the assay on LOX IMVI melanoma it was 73.7%; in the assay on SK-MEL-28 melanoma, 89.1%.
